Assay results taken from the supplement of paper PMC7156485.
± gives the standard deviation of the averaged measurements.

tested on: TDF; assay: cell number relative to DMSO (% of DMSO); higher = more cells (less growth inhibition / toxicity); details: concentration: 10 µM; 24 h
Outline: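 Cells were seeded at 800 per well in 384-well plates with RPMI containing 10% FBS; both HCC1569 and TDF lines were used. Compounds were added at 10 µM for 24 h at 37 °C, in triplicate, before fixation in 3.7% formaldehyde and staining with a rabbit anti-H1.0 antibody, an AlexaFluor 647 secondary and DAPI. H1.0 nuclear intensity or cell number is reported as percent of the plate control using the median of replicates, and HCC1569 values were smoothed for positional effects.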
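Note: TDF denotes transformed human dermal fibroblasts of mesenchymal origin.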

| SMILES | cell number |
| --- | --- |
| O=C(NCCCN1CCOCC1)c1cnn2c(-c3ccccc3)cc(-c3ccccc3)nc12 | 84.3 |
| O=C([O-])C=CC(O)c1ccc(Cl)cc1.[Na+] (stereo not drawn) | 97.4 |
| O=C(O)CN(CCN(CC(=O)O)CC(=O)O)CCN(CC(=O)O)CC(=O)O [Diethylenetriaminepentaacetic acid] | 104 |
| Nc1nc2ccccc2c2ccccc12 [6-phenanthridinamine] | 64.8 |
| CC(O)CCCC(O)C=CC1C(O)CC(=O)C1CC=CCCCC(=O)O [19(R)-Hydroxy-prostaglandin E2] | 92.7 |
| CCC(C)C1OC2(CCC1C)CC1CC(CC=C(C)C(OC3CC(OC)C(OC4CC(OC)C(O)C(C)O4)C(C)O3)C(C)C=CC=C3COC4C(O)C(C)=CC(C(=O)O1)C34O)O2 (stereo not drawn) [Ivermectin] | 103 ± 8.2 |
| NC(N)=Nc1nc(CSCCC(N)=NS(N)(=O)=O)cs1 [Famotidine] | 102 |
| CC(OC1OCCN(Cc2nc(=O)[nH][nH]2)C1c1ccc(F)cc1)c1cc(C(F)(F)F)cc(C(F)(F)F)c1 (stereo not drawn) [Aprepitant] | 96.8 |
| Nc1ncnc2c1cnn2-c1ccccc1 | 110 |
| O=S1(=O)CCN(CN2CCS(=O)(=O)NC2)CN1 | 99.3 |
| CC(C)(C)c1ccc(S(=O)(=O)Nc2ccc(-n3ccnc3)cc2)cc1 [Stem-Cell Factor/c-Kit Inhibitor, ISCK03] | 102 |
| CN1CCN(C2=Nc3ccccc3Sc3ccc(Cl)cc32)CC1 [Clothiapine] | 88.9 |
| OCC1OC(OC2OC=CC3C(O)C4OC4(CO)C23)C(O)C(O)C1O (stereo not drawn) [Catalpol] | 106 |
